BoNT-F LC inh: BoNT/F light chain protease inhibitors, primary screen, biochemical, flow cytometry, MLPCN library. Multiplex microsphere protease cleavage assay. inhibition, % at 10 µM. hit rate 0.22% among 360,000; in the data active means inhibition above about 35%, passing the limit was not always enough; inconclusive means no clear call, values can overlap the other calls; further: plate controls were buffer without enzyme for full effect and enzyme alone for no effect
3CLpro inhibitor: SARS-CoV 3CLpro protease inhibitors, primary screen, biochemical, quenched FRET. recombinant SARS-CoV 3CLpro, quenched FRET peptide cleavage. Replicase polyprotein 1ab (Severe acute respiratory syndrome coronavirus), P0C6X7. inhibition, % at 6 µM. hit rate 0.14% among 290,000; in the data active means inhibition above about 12%
Anthrax LF inh2: Bacillus anthracis LF protease inhibitors, primary screen, biochemical, multiplex microsphere, MLPCN library | Lethal factor (Bacillus anthracis), P15917 | multiplex microsphere protease cleavage assay | inhibition, % at 10 µM | hit rate 0.12% among 360,000 | AID 588501, 2011; further: plate controls were buffer without enzyme for full effect and enzyme alone for no effect
Target sequence (P15917 whole entry, looked up): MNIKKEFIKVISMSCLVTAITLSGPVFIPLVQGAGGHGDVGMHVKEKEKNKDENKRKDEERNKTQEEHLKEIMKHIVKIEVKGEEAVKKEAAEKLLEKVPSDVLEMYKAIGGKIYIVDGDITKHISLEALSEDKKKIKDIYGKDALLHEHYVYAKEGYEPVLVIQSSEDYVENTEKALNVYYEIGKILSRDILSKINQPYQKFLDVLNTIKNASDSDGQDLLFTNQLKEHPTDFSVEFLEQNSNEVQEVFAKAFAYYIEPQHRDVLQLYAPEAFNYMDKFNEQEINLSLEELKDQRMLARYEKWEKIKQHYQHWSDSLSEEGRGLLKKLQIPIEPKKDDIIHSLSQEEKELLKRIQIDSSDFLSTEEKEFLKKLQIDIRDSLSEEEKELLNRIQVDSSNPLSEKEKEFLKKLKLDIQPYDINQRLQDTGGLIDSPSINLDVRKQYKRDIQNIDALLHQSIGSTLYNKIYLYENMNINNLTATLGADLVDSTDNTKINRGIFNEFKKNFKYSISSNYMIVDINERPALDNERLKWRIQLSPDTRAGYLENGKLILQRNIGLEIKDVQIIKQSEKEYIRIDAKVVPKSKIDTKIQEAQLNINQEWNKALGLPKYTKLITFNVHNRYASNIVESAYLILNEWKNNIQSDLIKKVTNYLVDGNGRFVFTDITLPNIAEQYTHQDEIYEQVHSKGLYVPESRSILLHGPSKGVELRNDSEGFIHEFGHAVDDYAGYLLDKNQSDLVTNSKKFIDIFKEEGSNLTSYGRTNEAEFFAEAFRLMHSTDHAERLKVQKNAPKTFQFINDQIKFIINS
CCHF vOTU inh: CCHFV vOTU protease inhibitors, primary screen, biochemical, Pep-AMC substrate, fluorescence | AID 651958, 2012 | Crimean-Congo hemorrhagic fever virus L polyprotein viral ovarian tumor (vOTU) protease … | hit rate 0.55% among 370,000 | inhibition, % at 11.5 µM; in the data active means inhibition above about 30%; further: 0% = vehicle wells with enzyme and 100% = no enzyme wells
Autofluor counter: counter-screen for toxin protease inhibitors: compound fluorescence | compound autofluorescence counterscreen, microsphere flow cytometry; hits give high values | fluorescence intensity (concentration not given with the values) | hit rate 3.1% among 360,000; in the data active means fluorescence intensity above about 16000; inconclusive means no clear call, values can overlap the other calls
BoNT-A LC inh2: BoNT/A light chain protease inhibitors, primary screen, biochemical, flow cytometry, MLPCN library | inhibition, % at 10 µM | Botulinum neurotoxin type A light chain protease (Clostridium botulinum A str. ATCC 3502) | AID 588499, 2011 | hit rate 0.17% among 360,000 | multiplex microsphere protease substrate cleavage; further: plate controls were buffer without enzyme for full effect and enzyme alone for no effect
The depositor's hits bear a star; ? = inconclusive; . = no result given. In the library only some 3.9% were active in any assay of this set; here they are far more common. Unless noted, no stated cut-off is given here; in the data, active means inhibition above about 30%; inconclusive means no clear call, values can overlap the other calls; inactive means below that.

SMILES	BoNT-F LC inh	3CLpro inhibitor	Anthrax LF inh2	CCHF vOTU inh	Autofluor counter	BoNT-A LC inh2
C=CCn1c(N)c(-c2nc3ccccc3n2C)sc1=S	0.6	2.6	13.8	-9.6	22610*	10.8
Cc1cc2cc(CNC(=O)c3cccc([N+](=O)[O-])c3)ccc2n1C	-8.8	4.1	-6.2	3.0	4361	2.2
CC1(C(=O)O)COC(c2ccc([N+](=O)[O-])cc2)OC1 (centres undefined)	-0.4	5.7	-0.8	-4.3	16243*	0.4
C[C@@H]1COc2cc(N3CC[C@H](O)C3)ccc2S(=O)(=O)N1	-8.0	.	-10.7	-3.6	4279	-1.0
Cc1ccnn1CCC(=O)O	0.4	-0.4	-3.1	10.2	4507	-0.3
CC(NC(C(=O)c1ccccc1)c1ccccc1)c1ccccc1 (centres undefined)	-6.0	.	-5.2	-6.3	2964	0.4
C=C1N(CCCCCC(=O)O)C(=O)OC12CCCCC2	0.7	-0.5	1.8	2.5	22385*	1.2
CC(C)(C)/C(O)=C(/C#N)c1nc2ccccc2[nH]1	-6.1	-1.3	-1.3	1.3	23471*	?
CCC(C)c1ccccc1NC(=O)c1cccnc1 (centres undefined)	-3.3	-4.1	-5.0	-6.2	23335*	-2.4
Cc1ccc(C(C(=O)NC2CCCCC2)N(C(=O)Cc2c[nH]c3ccccc23)c2ccccc2)o1 (centres undefined)	3.6	-0.5	-1.8	8.0	20827*	?
COCc1ccc(C(=O)N(C)CC2CCCN(CCc3ccccc3F)C2)o1 (centres undefined)	2.3	-5.5	0.2	13.1	6050	-0.1
Cc1ccc(N2C(N)=C(C#N)C(c3cccnc3)C3=C2CCCC3=O)cc1 (centres undefined)	-10.3	-4.4	3.5	9.0	3455	-0.4
CCOc1cc(C2C(C(=O)N3CCCCC3)=C(C)NC3=C2C(=O)CCC3)cc(Br)c1O (centres undefined)	-5.3	-0.2	-1.4	2.2	24537*	-2.6
COc1ccc(Cl)cc1NC(=O)N1CCN(C2CCCCC2)CC1	-3.0	-1.5	-1.8	.	20816*	?
O=[N+]([O-])c1ccc(/C=N/n2c(COc3ccccc3)n[nH]c2=S)cc1	-7.2	2.7	-1.8	2.1	5892	-0.5
CC(C)NC(=O)c1csc([C@@H]2O[C@H](CO)[C@H](O)[C@H](O)[C@H]2O)n1	3.6	.	-2.1	0.9	2890	0.4
C#CCNC(=O)C[C@H]1C[C@@]2(C(=O)OC)C(=C[C@H](COCc3ccccc3)O[C@@H]2C)N(CCCCCCCC)C1=O	.	.	.	15.2	.	.
O=C(c1ccc(-c2ccc(Cl)cc2)o1)N1CCN(c2ccc([N+](=O)[O-])cc2Cl)CC1	-0.2	-2.9	1.6	-10.5	21861*	4.8
COc1ccc(OC[C@@H](O)CN2CCC(C(O)(c3ccccc3)c3ccccc3)CC2)cc1	.	.	.	11.7	.	.
N#Cc1ccc(CSc2nnc(COc3ccccc3)n2-c2ccccc2)cc1	-9.4	3.7	-0.9	3.8	24330*	-5.6
Nc1cc2[nH]c(=O)c3ccccc3c2cc1Br	-3.4	.	0.0	-6.6	4394	-1.0
CCNc1ccc(S(=O)(=O)N(C)C)cc1NCC(=O)Nc1ccccc1F	-4.7	-4.1	-1.1	3.3	2492	-0.4
CN(C)CCCn1c(=O)n(CCc2ccccc2)c(=O)c2c3c(sc21)CCCCC3	10.2	-4.0	-0.5	-14.0	3872	-0.3
Cc1cc(C)cc(CSCC(=O)N/N=C/c2ccc(OCC(=O)NCc3ccco3)cc2)c1	2.9	-2.6	-3.8	.	21576*	3.3
CCC(C)c1ccc2oc(-c3ccc(NC(=O)c4ncn[nH]4)cc3)nc2c1 (centres undefined)	-2.5	1.3	2.5	-10.6	20099*	-1.0
SMILES	BoNT-F LC inh	3CLpro inhibitor	Anthrax LF inh2	CCHF vOTU inh	Autofluor counter	BoNT-A LC inh2
CSc1nsc(SCC(=O)Nc2ccccc2F)n1	-9.9	-5.2	-16.5	-3.4	2976	-1.4
Cc1cc2n(n1)SC(Nc1ccc(F)c(Cl)c1)N2 (centres undefined)	-3.8	2.6	0.6	1.2	20632*	?
CC12CN3CC(C)(CN(C1)C3c1cccs1)C2O (centres undefined)	-7.0	-0.6	-3.9	-5.1	17129*	-2.6
CCOc1ccc(NC(=O)CN(C2CCCCC2)S(C)(=O)=O)cc1	-0.3	2.4	-8.6	-6.7	22520*	?
Cn1c(=O)n(CCc2ccccc2)c(=O)c2c1nc1n2CCCN1Cc1ccccc1	-1.3	2.3	-1.7	2.8	4320	0.6
CCOC(=O)CC1NC(=O)c2ccccc21 (centres undefined)	-4.1	-2.0	-2.0	-4.6	2467	-0.7
CC(C)Cc1nc2oc3c(N4CCN(CCO)CC4)ncnc3c2c2c1CCCC2	-4.6	-0.4	-2.5	1.1	10925	-0.5
CN(C)[C@H]1N(C(=O)c2ccc(Br)cc2)N=C2c3ccccc3S(=O)(=O)N21	0.5	5.5	-0.8	-0.4	19842*	?
COc1ccccc1N1CCN(Cc2ccc(OC)c(OC)c2OC)CC1	-2.4	2.1	-9.6	6.2	?	0.1
Cn1c(=O)cc(OCCCC(=O)NCc2ccco2)c2ccccc21	-3.0	-5.5	-2.5	0.5	17294*	-1.8
CCc1noc(C)c1C(=O)N(C)CC(=O)Nc1ccc(Cl)c(Cl)c1	5.4	.	4.0	-8.2	5756	2.0
COC(=O)[C@]12CCCCC=C1N(Cc1ccc(OC)cc1)C(=O)[C@@H]2CC(=O)NCCc1ccccc1OC	.	.	.	5.6	.	.
Cc1ccc(C)c2[nH]c(=O)c(CN(Cc3ccco3)S(=O)(=O)c3ccc4c(c3)OCCO4)cc12	5.0	4.0	-2.1	8.5	22529*	3.1
CCC(C)[C@H](NC(=O)N1CCCC1)C(=O)OC (some centres undefined)	-7.6	-1.2	-2.2	-4.2	11959	-0.6
COc1ccc(Br)c(Cn2c(C)c(C(=O)NCc3ccc4c(c3)OCCO4)sc2=O)c1	-8.1	.	-2.7	-0.5	5664	-0.2
O=C(CCNc1ccccc1)c1cccc([N+](=O)[O-])c1	4.3	-9.4	-9.1	-4.5	20571*	6.6
O=C(NCc1ccccc1)C1(c2ccccc2)CCN(S(=O)(=O)c2ccccc2)CC1	-1.9	-3.7	-1.9	-1.1	16987*	-1.3
C#CCn1c(S(=O)(=O)Cc2ccc(F)cc2)nc(-c2ccccc2)c1-c1ccccc1	-3.6	-1.0	-4.6	9.9	16327*	-0.1
CCN(CC)c1ccc(C=Nc2ccccc2)c(O)c1	28.3	2.0	25.3	8.8	3510	26.0
Nc1nnc(SCc2ccc(F)cc2)n1-c1ccccc1	-6.6	-2.2	1.0	2.5	21997*	-7.7
CCN1CCN(Cc2c(OC)ccc3ccccc23)CC1	4.3	2.2	0.0	-8.6	19532*	3.6

Screening data (PubChem)
